Source: PubChem BioAssay AID1159580 (chemical genetic matrix, 2015)
The campaign covered roughly 5,500 compounds. About 2,000 (36%) were called active. Roughly 18% stayed inconclusive and do not appear here. Rule as the data show it: active = normalized growth mostly below about 0.91 (no sharp cut-off); inconclusive = no clear call, values can overlap the other calls; inactive = mostly above about 0.92. This is one part of the list.

Assay: chemical genetic growth profiling, strain panel (AID 1159580);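 also: tested at 20 µM; growth read once vehicle control cultures reached saturation at 30 °C; 1 = growth at the plate median or of vehicle wells; lower values mean less growth of the strain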
Settings: S. cerevisiae deletion strains, growth OD

Measured: normalized growth

CC(=O)Nc1ccc(S(=O)(=O)Nc2ncccn2)cc1
inactive: locus YAL013W, strain DEP1, stronger effect = lower value 1.01 | locus YBR229C, strain ROT2, stronger effect = lower value 0.992 | locus YCL061C, strain MRC1, stronger effect = lower value 1.02 | locus YDL101C, strain DUN1, stronger effect = lower value 0.995 | locus YDL134C, strain PPH21, stronger effect = lower value 0.997 | locus YDR150W, strain NUM1, stronger effect = lower value 0.921 | locus YEL061C, strain CIN8, stronger effect = lower value 1.01 | locus YGR078C, strain PAC10, stronger effect = lower value 1 | locus YHR030C, strain SLT2, stronger effect = lower value 1.08 | locus YHR087W, strain rtc3, stronger effect = lower value 0.987 | locus YJR043C, strain POL32, stronger effect = lower value 1.01 | locus YJR075W, strain HOC1, stronger effect = lower value 0.994 | locus YLR039C, strain RIC1, stronger effect = lower value 1.02 | locus YLR058C, strain SHM2 (second series), stronger effect = lower value 1.03 | locus YLR085C, strain ARP6, stronger effect = lower value 0.958 | locus YLR262C, strain YPT6, stronger effect = lower value 1.13 | locus YML094W, strain GIM5, stronger effect = lower value 0.981 | locus YMR219W, strain ESC1, stronger effect = lower value 1 | locus YMR263W, strain SAP30, stronger effect = lower value 1 | locus YMR307W, strain GAS1, stronger effect = lower value 0.919 | locus YNL153C, strain GIM3, stronger effect = lower value 1.01 | locus YNL298W, strain CLA4 (second series), stronger effect = lower value 1 | locus YNL322C, strain KRE1, stronger effect = lower value 0.999 | locus YNR030W, strain Alg12, stronger effect = lower value 1.01 | locus YPL055C, strain LGE1, stronger effect = lower value 0.92 | locus YPL241C, strain CIN2, stronger effect = lower value 0.963 | locus YPR135W, strain CTF4, stronger effect = lower value 1.08
